Compound activity deposited in PubChem by The Scripps Research Institute Molecular Screening Center.
TEAD-YAP block – TEAD-YAP interaction inhibition. actives 1.4% (n = 640,000). HEK-TIYL cells, TEAD-Gal4/YAP UAS-luciferase luminescence. inhibition, % at 9.12 µM; in the data active = inhibition above about 32%;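 also: 0% = median of test compound wells and 100% = reference inhibitor wells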
FBW7 activator – human FBW7 E3 ligase activation, primary screen | Q969H0 | AlphaScreen FBW7–phospho-cyclin E peptide binding, activator screen | AID 1259310 | actives 0.13% (n = 650,000) | normalized activity (activation), % at 26.1 µM; in the data active = normalized activity above about 1.9%;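 also: purified mutant Fbw7 with reduced substrate affinity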
Target sequence (Q969H0 whole entry, looked up): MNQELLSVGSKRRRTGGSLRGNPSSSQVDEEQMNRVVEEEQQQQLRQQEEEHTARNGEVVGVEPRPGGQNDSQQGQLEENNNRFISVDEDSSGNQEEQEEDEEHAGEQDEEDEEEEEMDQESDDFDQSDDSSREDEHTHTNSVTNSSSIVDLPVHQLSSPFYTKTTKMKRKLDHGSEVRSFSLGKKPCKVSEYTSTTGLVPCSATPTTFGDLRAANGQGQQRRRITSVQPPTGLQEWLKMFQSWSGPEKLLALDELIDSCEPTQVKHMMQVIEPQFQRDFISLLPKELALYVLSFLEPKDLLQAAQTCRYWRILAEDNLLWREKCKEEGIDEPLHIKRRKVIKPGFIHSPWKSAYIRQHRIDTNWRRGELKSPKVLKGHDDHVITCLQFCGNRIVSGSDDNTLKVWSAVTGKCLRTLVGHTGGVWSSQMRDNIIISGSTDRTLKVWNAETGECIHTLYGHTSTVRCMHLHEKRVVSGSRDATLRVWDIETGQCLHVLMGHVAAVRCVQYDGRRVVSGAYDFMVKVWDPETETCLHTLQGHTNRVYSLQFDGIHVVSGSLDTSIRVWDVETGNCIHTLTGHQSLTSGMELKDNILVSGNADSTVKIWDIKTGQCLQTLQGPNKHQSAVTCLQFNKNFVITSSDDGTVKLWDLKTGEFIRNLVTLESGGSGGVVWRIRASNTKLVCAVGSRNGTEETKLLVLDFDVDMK
GPR151 activ – activators of human GPR151; Q8TDV0; PathHunter beta-arrestin GPR151 cells, luminescence; activation, % at 11.2 µM; actives 1% (n = 650,000); AID 1508602; in the data active = activation above about 4.9%;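 also: 0% = median of compound wells and 100% = cells with positive control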
MITF primary – human MITF inhibition, primary screen; O75030; AlphaScreen MITF homodimerization, bead proximity signal; inhibition, % at 2.6 µM; actives 0.91% (n = 650,000); AID 1259374; in the data active = inhibition above about 50%;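 also: 0% = vehicle wells with protein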
MITF inh conf – human MITF inhibition, confirmation; shares compounds with MITF primary; AlphaScreen MITF homodimerization, biotin/His-MITF beads; inhibition, % at 2.6 µM; actives 16% (n = 4,700); AID 1259372;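 active = inhibition above a cutoff derived from the DMSO control wells, cut at about 28% in these data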;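 also: 0% = MITF dimer wells with DMSO only; inhibitors lower the bead chemiluminescence by keeping MITF from dimerizing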
AlphaScreen DR – counter-screen: compounds optically interfering with AlphaScreen. shares compounds with MITF primary. AlphaScreen optical interference counterscreen, cell-free. IC50, µM. actives 6% (n = 480). AID 1259373; call rule not given here
AS interf ctr – AlphaScreen optical interference, counter-screen | LysRS AlphaScreen counterscreen, signal interference, triplicate | inhibition, % at 2.6 µM | AID 1259376 | actives 7.6% (n = 4,700) | shares compounds with MITF primary;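 active = inhibition above a cutoff derived from the DMSO control wells, cut at about 30% in these data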
Active calls of the source: *; . = no result shown. Only some compounds are listed: those with a hit (about 3.5% of all), similar ones and a draw of the others.

SMILES	TEAD-YAP block	FBW7 activator	GPR151 activ	MITF primary	MITF inh conf	AS interf ctr	others
Cc1nc(S(=O)(=O)c2ccccc2)c(SCc2ccc([N+](=O)[O-])cc2)o1	9	0	-1	62*	-1	33*
COc1cc(OC)cc(C(=O)Nc2ccc(C(N)=O)cc2)c1	0	0	1	11	.	.
O=C(N1CCCCCC1)C1(S(=O)(=O)c2ccc(Cl)cc2)CC1	11	0	1	62*	3	-1
O=C(CN1CCN(Cc2nc(-c3ccccc3)cs2)CC1)NCc1ccco1	-11	0	0	3	.	.
C/C=C/c1ccc(OCCCCNCCN2CCOCC2)c(OC)c1	10	0	2	61*	3	17
CN1CCN(C2CCN(S(=O)(=O)c3ccccc3)CC2)CC1	6	0	0	59*	6	14
Cc1ccc(-c2ncnn2-c2sc3c(c2C#N)CCCCC3)cc1	2	-1	-1	5	.	.
CCNc1nc2ccc(C(=O)NCc3cccc(C(F)(F)F)c3)cc2s1	-13	0	0	4	.	.
Cc1ccc(OCC(=O)N2CC3(C)CC2CC(C)(C)C3)c([N+](=O)[O-])n1 (centres undefined)	6	0	1	51*	-9	-3
CCN(CC)CCN(C)Cc1ccc(NC(C)=O)cc1	5	0	1	64*	-7	-2
Cc1cc(NC(=O)C(C)NCCCN(C)C)no1 (centres undefined)	-1	0	1	63*	2	12
COc1ccc(NC(=O)CSc2ccc3nnc(-c4ccccc4)n3n2)cc1	-3	0	4	2	.	.
COc1ccc(NC(=O)N2CCCC2C(=O)Nc2ccc(OC)cc2OC)cc1 (centres undefined)	1	0	0	2	.	.
Cc1ccc(C(=O)N/C(=C/c2ccc([N+](=O)[O-])o2)C(=O)O)cc1	6	0	1	70*	54*	5	AlphaScreen DR=>5.9
C/C(=N\Nc1ccccc1C(=O)O)c1ccc(O)cc1O	-67	0	-3	2	.	.
c1ccc(CN2CCC(Nc3cc(-c4csc5ccccc45)ncn3)CC2)cc1	9	0	1	2	.	.
COc1ccc(C(=O)NCC(=O)NCC(=O)OCc2ccccc2)cc1	5	0	1	54*	8	6
CC(C)(C)c1cc(Cl)ccc1OCCCN1CCNCC1	-1	0	0	76*	1	4
O=S(=O)(Cc1ccccc1)N1CCN(Cc2ccccc2Cl)CC1	5	0	1	92*	11	11
COc1cc(CNC(=O)COc2ccc(C3CCCCC3)cc2)cc(OC)c1OC	-2	0	1	-7	.	.
O=S(=O)(c1ccc2ccccc2c1)N1CCN(Cc2ccccc2C(F)(F)F)CC1	-5	0	1	11	.	.
CCCN(Cc1cccc([N+](=O)[O-])c1)CC1CC1	4	1	0	54*	-91	-4
CC1=C(C(=O)Nc2ccc(C)cc2C)C(c2ccc(N(C)C)cc2)n2ncnc2N1 (centres undefined)	8	0	0	5	.	.
CCc1ccc(NC(=S)N(CCCN2CCN(C)CC2)Cc2ccco2)cc1	3	0	1	-1	.	.
CCOc1ccc(N2CSC3=C(C#N)C(c4cccs4)CC(=O)N3C2)cc1 (centres undefined)	-10	0	1	-13	.	.
SMILES	TEAD-YAP block	FBW7 activator	GPR151 activ	MITF primary	MITF inh conf	AS interf ctr	others
Cn1c(NC(=O)c2ccc(Cl)c(Cl)c2)nc2ccccc21	-20	0	0	22	.	.
O=[N+]([O-])c1ccc(CN2CCCCCC2)s1	9	0	-1	4	.	.
O=C(CSc1nc(Nc2ccc(F)c(F)c2)c2ccccc2n1)NCC1CCCO1 (centres undefined)	0	0	-1	6	.	.
CCCS(=O)(=O)N1CCN(Cc2ccc(CC)cc2)CC1	14	0	1	51*	2	8
O=C(c1cccnc1)N1CCN(Cc2ccc(F)cc2)CC1	3	0	1	79*	7	4
CC1=C(C(=O)OCCOc2ccccc2)C(c2ccc(Cl)cc2)NC(=O)N1 (centres undefined)	4	0	0	2	.	.
CC1CC(C)CN(CC(=O)Nc2c3c(nc4ccccc24)CCC3)C1 (centres undefined)	-11	0	1	74*	-7	-6
O=C(Nc1c2c(nn1-c1ccc(F)cc1)CSC2)c1ccc(Br)o1	11	0	2	6	.	.
OCCNCCCCOc1ccc(Cl)c(Cl)c1	-11	0	0	58*	8	11
C/C(=N\NC(=O)CNC(=O)C1COc2ccccc2O1)c1ccccc1 (centres undefined)	10	0	-1	-26	.	.
COCCN(C1CCN(CCc2ccc(Cl)cc2)CC1)S(=O)(=O)c1cccs1	9	0	0	63*	1	8
COc1ccccc1N(CC(=O)NC(C(C)C)C(C)C)S(C)(=O)=O	-3	0	0	-8	.	.
Cc1ccc(Cl)cc1-n1c(SCc2cccc(F)c2)nc2[nH]ncc2c1=O	-10	0	-1	10	.	.
CC(C)C[C@H]1C(=O)N2CCN(C(=O)NC3CCCCC3)C[C@@H]2C(=O)N1C	1	0	-1	70*	71*	-10	AlphaScreen DR=>6.5
CN(C)CCCN(CCCN(C)C)Cc1ccc(F)c(Br)c1	4	0	1	53*	-13	-4
O=Cc1cccn1-c1ccc(C(=O)O)cc1	-4	0	1	67*	64*	-5	AlphaScreen DR=>6.5
COCC(=O)N1CCN(Cc2nc3ccccc3[nH]2)CC1	-5	0	2	58*	3	15
O=C(O)/C=C/C(=O)Nc1ccc(SC(F)F)cc1	1	0	-1	56*	0	-10
CCN(CC)c1ccc2cc(C=O)c(=O)oc2c1	8	0	0	11	.	.
O=C(Nc1nc2ccc(Cl)cc2s1)c1cccc(Oc2ccccc2)c1	-1	0	1	74*	1	7
CCN1CCN(c2ccc(C(=O)O)cc2[N+](=O)[O-])CC1	-2	1	0	7	.	.
